According to PubChem BioAssay:
Active and inactive are the calls of the source.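 Rule for the calls: active = inhibition above the hit cutoff set in the earlier primary screen (cut at about 27% in these data); inactive = the rest.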

Target: Protein phosphatase methylesterase 1 (Homo sapiens) (UniProt Q9Y570)
Experiment: PME-1 inhibitor activity retest, confirmation, biochemical, fluorescence polarization, FP-Rh probe, triplicate (AID 2171);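 note: 0% = enzyme with DMSO and 100% = wells lacking PME-1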
Conditions: recombinant PME-1, FP-Rh probe fluorescence polarization; at 5.9 µM; hits give high values

Chain of Protein phosphatase methylesterase 1 (Homo sapiens) (Q9Y570 whole entry, looked up): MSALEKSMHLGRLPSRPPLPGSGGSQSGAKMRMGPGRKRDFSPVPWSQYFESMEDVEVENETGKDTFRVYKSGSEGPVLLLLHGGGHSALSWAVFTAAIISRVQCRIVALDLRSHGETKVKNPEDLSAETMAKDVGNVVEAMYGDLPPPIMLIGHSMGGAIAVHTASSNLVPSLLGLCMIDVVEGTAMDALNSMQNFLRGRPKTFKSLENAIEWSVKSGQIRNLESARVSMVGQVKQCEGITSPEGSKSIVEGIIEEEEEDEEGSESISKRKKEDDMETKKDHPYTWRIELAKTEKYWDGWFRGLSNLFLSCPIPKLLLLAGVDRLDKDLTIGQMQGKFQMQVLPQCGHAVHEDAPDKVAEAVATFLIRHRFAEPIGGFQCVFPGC

| Compound | inhibition |
| --- | --- |
| COc1ccc(N/N=C(\C=N\O)C(=O)c2ccc(OC)cc2)cc1 | 58.9% (active) |
| O=C(O)CSc1cc(NS(=O)(=O)c2ccc(Br)cc2)c2ccccc2c1O | 3.78% (inactive) |
| CCOC(=O)C(C)On1c(-c2ccccc2)nc2ccc([N+](=O)[O-])cc21 (stereo not given) | 34.2% (active) |
| COC(=O)N1C(=O)[C@](c2ccc(OC)cc2)(C(C)C)N1C(=O)OC | 48.2% (active) |
| COc1cccc(-c2nnc(Nc3nc4c(F)cccc4s3)o2)c1 | 46.2% (active) |
| CC(=O)c1c(C)n(-c2ccc(N(C)C)cc2)c2ccc(OCC(N)=O)cc12 | 23.7% (inactive) |
| Cc1[nH]c2c(C(=O)N3CCCC(CCC(=O)NCc4ccccc4F)C3)cccc2c1C (stereo not given) | 39.7% (active) |
| CCOc1ccccc1/C=C(\C#N)C(=O)Nc1cccc(C(=O)O)c1 | 5.46% (inactive) |
| Cc1[nH]c2ccccc2c1/C=C/c1nc2ccccc2c(=O)n1CCO | 68.3% (active) |
| C/C(=N/NC(=O)c1cc2ccccc2cc1O)C1C(=O)c2ccccc2C1=O | 68.6% (active) |
| Cc1ccc(S(=O)(=O)c2nnn3c2nc(N2CCOCC2)c2ccccc23)c(C)c1 | 21.9% (inactive) |
| CCN(CC)C(=S)Sc1c(-c2ccccc2)c2cc(Cl)ccc2[nH]c1=O | 39.7% (active) |
| Cc1ccc(C(=O)O)cc1N1C(=O)c2cccc3c([N+](=O)[O-])ccc(c23)C1=O | 38.7% (active) |
| O=C(Nc1cccc(-c2csc(Nc3ccccc3)n2)c1)c1cc([N+](=O)[O-])cc(C(F)(F)F)c1 | 23% (inactive) |
| CCOc1ccc(/C=C2\SC(=S)N(C(C(=O)O)c3ccccc3)C2=O)cc1OC (stereo not given) | 43.8% (active) |
| Oc1ccc(/C=N/Nc2ccc(C(F)(F)F)cn2)c(O)c1 | 17.8% (inactive) |
| CCC(C)Nc1nc(N)c([N+](=O)[O-])c(Nc2cc(OC)ccc2OC)n1 (stereo not given) | 34.5% (active) |
| CCc1cccc(CC)c1NC(=O)COc1ccccc1C(=O)c1cc(C#N)c(=O)n(C2CCCCC2)c1 | 35.9% (active) |
| COc1cc2cc3c(N)c(C(=O)NCc4ccco4)sc3nc2cc1OC | 110% (active) |
| COc1cc2nc(Nc3ccc(C)c(Cl)c3)nc(N)c2cc1OC | 49.4% (active) |
| O=S(=O)(c1ccc(-c2csc(Nc3ccc(Br)cc3)n2)cc1)N1CCCC1 | 16.5% (inactive) |
| Fc1cccc2sc(Nc3nc4cc5c(cc4s3)OCO5)nc12 | 76.3% (active) |
| COc1ccccc1/C=C/C=N/n1c(-c2cc(-c3ccccc3)n[nH]2)n[nH]c1=S | 23.4% (inactive) |
| CCOC(=O)C1=C(C)Nc2ccccc2N/C1=N\S(=O)(=O)c1cccc(Cl)c1 | 18.7% (inactive) |
| Oc1ccccc1C1Nc2cccc3cccc(c23)N1 | 24.4% (inactive) |
